The text below walks through data of PubChem BioAssay (NCATS).

Test [1] deals with Rap guanine nucleotide exchange factor 3 (Homo sapiens) (UniProt O95398). Kind of test: Counterscreen qHTS for antagonist of cAMP-regulated guanine nucleotide exchange factor 3 (EPAC1) (AID 1645888).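 Further: fluorescence loss as bound BODIPY-GDP is released from Rap1B.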 The method in brief:
(§1)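 Measured: fluorescence of BODIPY-GDP bound to Rap1B, which falls as exchange proceeds. Conditions include 50 uM competing GDP, 5 and 30 min reads, and a later cAMP challenge for antagonist detection.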
(Counterscreens check selectivity or assay interference.)

Test [2] has the same target. Kind of test: Counterscreen qHTS for agonist of cAMP-regulated guanine nucleotide exchange factor 3 (EPAC1) (AID 1645889). Further: nearly all actives have a fitted effect of over 40% in size. The method in brief: as §1

SMILES strings stand for the structures. Records with an inconclusive call do not appear. A call without a number means that no potency is given here. Values without a mark were called inactive. Activity calls are given as the source filed them. The call rests on the fitted dose curve; in most records, active means well fitted curve in the direction sought with a large enough effect; inconclusive means small, poorly fitted or top-dose-only effect, or another doubt; inactive means no such curve, though single readings can be large; an effect the other way counts as inactive or inconclusive.

Sequence of Rap guanine nucleotide exchange factor 3 (Homo sapiens) (O95398 whole entry, looked up): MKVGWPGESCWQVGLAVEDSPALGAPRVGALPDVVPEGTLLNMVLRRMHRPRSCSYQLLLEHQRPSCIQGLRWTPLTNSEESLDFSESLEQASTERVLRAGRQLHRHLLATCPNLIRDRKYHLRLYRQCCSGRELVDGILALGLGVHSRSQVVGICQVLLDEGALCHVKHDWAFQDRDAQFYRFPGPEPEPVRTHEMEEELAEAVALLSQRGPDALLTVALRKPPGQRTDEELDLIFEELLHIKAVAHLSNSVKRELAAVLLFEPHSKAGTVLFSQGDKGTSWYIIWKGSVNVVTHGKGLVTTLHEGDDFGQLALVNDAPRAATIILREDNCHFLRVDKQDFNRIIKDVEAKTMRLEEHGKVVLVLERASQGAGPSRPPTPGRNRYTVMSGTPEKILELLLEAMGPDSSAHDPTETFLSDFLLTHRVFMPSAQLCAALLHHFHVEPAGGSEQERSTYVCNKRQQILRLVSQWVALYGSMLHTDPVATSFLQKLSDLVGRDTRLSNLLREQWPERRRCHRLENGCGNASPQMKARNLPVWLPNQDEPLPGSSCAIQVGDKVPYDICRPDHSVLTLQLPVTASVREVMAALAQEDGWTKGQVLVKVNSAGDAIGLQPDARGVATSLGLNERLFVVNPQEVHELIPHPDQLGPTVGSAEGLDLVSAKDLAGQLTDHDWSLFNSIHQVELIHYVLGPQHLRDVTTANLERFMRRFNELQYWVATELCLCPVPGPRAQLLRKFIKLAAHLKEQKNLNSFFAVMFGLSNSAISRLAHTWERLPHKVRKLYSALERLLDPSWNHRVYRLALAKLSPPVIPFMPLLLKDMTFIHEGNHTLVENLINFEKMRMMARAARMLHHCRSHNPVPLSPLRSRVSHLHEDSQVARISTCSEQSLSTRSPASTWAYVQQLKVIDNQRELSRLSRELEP

As to `O=C1OC(c2ccccc2)(c2ccc(O)cc2)c2ccccc21` (stereo not drawn), in test [1], the activity change, negative = inhibition was -9.22% [at 30.8 µM].

For the molecule `COc1ccc(/C=N/n2cnc3c([nH]c4ccc(F)cc43)c2=O)cc1CN1CCCC1`, the Potency entry in test [2] was “inactive”.

`Clc1ccc(C2Nc3cccc4cccc(c34)N2)c(Cl)c1`: the Potency result in test [1] is “inactive”.
